This is a sample that favours compounds with a hit; in the whole collection about 21% have one here.
D3 ag = qHTS of D3 Dopamine Receptor Agonist: qHTS; D(3) dopamine receptor (Homo sapiens), P35462; D3R DiscoveRx beta-arrestin cells, luminescence, 90 min; max activation, %; actives 0.58% (n = 410,000); AID 652048, 2013; in the data active = max activation above about 30%; note: 0% is about no effect
Target sequence (P35462 whole entry, looked up): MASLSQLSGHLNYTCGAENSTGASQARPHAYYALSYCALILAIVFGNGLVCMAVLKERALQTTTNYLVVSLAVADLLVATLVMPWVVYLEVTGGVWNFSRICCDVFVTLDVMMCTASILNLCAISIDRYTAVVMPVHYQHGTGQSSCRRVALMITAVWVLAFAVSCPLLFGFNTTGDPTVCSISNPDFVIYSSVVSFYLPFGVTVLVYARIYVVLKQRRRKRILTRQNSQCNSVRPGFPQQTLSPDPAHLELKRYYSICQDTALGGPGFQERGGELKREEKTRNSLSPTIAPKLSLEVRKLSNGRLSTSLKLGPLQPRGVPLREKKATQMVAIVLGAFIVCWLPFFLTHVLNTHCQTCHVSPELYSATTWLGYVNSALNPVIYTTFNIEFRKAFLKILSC
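Agonist-mode cell screen: cells plated at 1500/well and incubated overnight at 37 °C, then exposed to library compounds for 90 min at 37 °C. Detection reagent was added for 30–60 min at room temperature, and luminescence was read.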
TDP1 cell noCPT = qHTS for Inhibitors of human tyrosyl-DNA phosphodiesterase 1 (TDP1): qHTS in cells in absence of CPT. DT40 Tdp1-/- hTDP1 cells, no CPT, ATP luminescence, 48 h. Potency, µM (series often up to 46.2 µM), for inactives: at the top dose activity change, negative = growth inhibition, actives largely listed as inhibitors. actives 15% (n = 420,000). AID 686978, 2013; note: potency is the fitted concentration of half-maximal effect; % is set by controls: 0 for no effect and ±100 for the full control effect; nearly all actives have a fitted effect of over 55% in size
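No-CPT arm: Tdp1-/-;hTDP1 DT40 cells (400/well) plus compounds, incubated ≥48 hr at 37 °C. Readout CellTiter-Glo luminescence.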
TDP1 cell CPT = qHTS for Inhibitors of human tyrosyl-DNA phosphodiesterase 1 (TDP1): qHTS in cells in presence of CPT; actives 12% (n = 420,000); chicken DT40 Tdp1-/-;hTDP1 cells + 20 nM CPT, ATP luminescence, 48 h; Potency, µM (highest dose often 46.2 µM), for the others: at the highest dose activity change, negative = growth inhibition, most hits filed as inhibitors; note: potency is the fitted concentration of half-maximal effect; % is set by controls: 0 for no effect and ±100 for the full control effect; nearly all actives have a fitted effect of over 55% in size
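Cell growth measured by CellTiter-Glo luminescence after a minimum 48 h, 37 C compound exposure with 20 nM CPT in Tdp1-knockout DT40 cells stably expressing hTDP1, seeded 400/well; qHTS titration format.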
D3 antag = qHTS of D3 Dopamine Receptor Antagonist: qHTS. D3R cells, DiscoveRx beta-arrestin luminescence, antagonist mode; stronger effect = lower value. max response, negative = inhibition, %. actives 2.5% (n = 360,000). D(3) dopamine receptor (Homo sapiens), P35462. AID 652054, 2013; in the data active = max response below about -50%; inconclusive = no clear call, values can overlap the other calls; note: % is set by controls: 0 for no effect and ±100 for the full control effect
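Cells plated overnight at 1500 cells/well, then exposed to library compounds with dopamine controls for 90 minutes at 37 degrees C. DiscoveRx reagent added for 30–60 minutes at room temperature; luminescence read, quantitative HTS format.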
IL-1B inflam inh = qHTS for Inhibitors of Inflammasome Signaling: IL-1-beta AlphaLISA Primary Screen. AID 743279, 2014. activity change, % at 57.5 µM. THP-1 LPS/ATP IL-1B secretion, AlphaLISA, 16 h; stronger effect = lower value. actives 4.7% (n = 360,000); in the data active = activity change below about -50%; inconclusive = mostly about -30% to -49%; note: % is set by controls: 0 for no effect and ±100 for the full control effect
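THP-1 cells pretreated 1 hr with compounds (up to 57.5 uM final), then stimulated with LPS (250 ng/mL final) plus ATP (1.25 mM final); secreted IL-1B measured by AlphaLISA after 16 hr, decreased signal indicating inhibition.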
ClpP mod = qHTS Assay for Activators of ClpP | AID 651965, 2013 | actives 1.9% (n = 340,000) | purified B. subtilis ClpP, FRET peptide cleavage, 20 min | Potency, µM (doses to about 57.5 µM), inactives show top-dose activity change, negative = active; active = well fitted falling curve with a large enough effect; inconclusive = small, poorly fitted or top-dose-only effect; inactive = no such curve, though single readings can be large or run the other way; note: potency is the fitted concentration of half-maximal effect; the source files actives as falling curves though it sought activators and does not explain the sign; nearly all actives have a fitted effect of over 65% in size
Target sequence (P80244 whole entry, looked up): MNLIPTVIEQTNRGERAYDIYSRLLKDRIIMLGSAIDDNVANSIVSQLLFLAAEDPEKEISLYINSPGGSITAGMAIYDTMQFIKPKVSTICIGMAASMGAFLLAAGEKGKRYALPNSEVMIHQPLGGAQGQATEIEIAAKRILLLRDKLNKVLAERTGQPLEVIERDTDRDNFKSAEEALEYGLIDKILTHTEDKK
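Purified B. subtilis ClpP, 10 microg/mL final in Tris/HCl pH8 with KCl, BSA, glycerol and Tween-20, cleaved an Abz/nitrotyrosine-quenched decapeptide. Fluorescence (ex 320, em 430) was read at 0 and 20 min at room temperature. Delta was normalized to 5.8 microM ADEP and DMSO/no-enzyme controls.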
* = called active by the depositor; u = inconclusive; x = no result shown. Unless noted, calls come from the whole dose curve; as a rule, active = well fitted inhibition curve with a large enough effect; inconclusive = small, poorly fitted or top-dose-only effect; inactive = flat fitted curve, though single readings scatter.

SMILES	D3 ag	TDP1 cell noCPT	TDP1 cell CPT	D3 antag	IL-1B inflam inh	ClpP mod
CC1=CC(=O)C(C(C)C)=C/C1=C(\c1cc(C(C)C)c(OP(=O)(O)O)cc1C)c1ccccc1C(=O)O	5.0	20.6µM*	u	17.9	24.6	1.2%
O=C(N/N=C/c1cn(-c2ccccc2)nc1-c1ccc2c(c1)OCCO2)c1ccncc1	5.6	-28.8%	-12.0%	0.7	-2.0	x
Cc1cc(C)c2c(-n3cccc3)c(C(=O)NCCc3ccc(Cl)cc3)sc2n1	-7.0	u	-15.8%	x	x	0.9%
Cc1ccccc1CNc1ccc(C(CC(N)=O)NC(=O)c2ccccc2)cc1[N+](=O)[O-] (stereo not drawn)	1.2	23.1µM*	16.4µM*	8.2	-78.4*	1.4%
COc1ccc(CCNC(=O)C2(C)CCC(=O)N2CCC(C)C)cc1OC (stereo not drawn)	7.6	-8.3%	9.5%	16.5	5.5	0.0%
COc1cccc(CN(CCC(=O)O)Cc2cccc(OC)c2)c1	6.1	u	2.5%	7.0	15.8	-5.8%
Cc1nc2ccc([N+](=O)[O-])cc2c(=O)n1Cc1ccc(F)cc1	6.9	u	u	7.7	-1.6	-3.1%
O=C1CCCC2=C1C(c1ccc(Cl)cc1)N=C(Nc1nc3ccccc3o1)N2 (stereo not drawn)	x	u	u	x	x	4.7%
O=C(OCc1c(-c2ccccc2)ncc2ccccc12)c1ccc(Br)cc1	-2.1	13µM*	-25.3%	4.6	18.1	-18.2%
Cc1ccc(-n2nnnc2SCC(=O)Nc2cc(C)on2)c(C)c1	3.9	-26.7%	-29.5%	0.6	-2.8	x
Nc1ccc(-c2cc3ccccc3[nH]2)cc1	x	-27.2%	-0.8%	x	x	3.8%
CCOc1ccc(Cl)cc1-c1cc(C(=O)NCc2ccccc2OC)[nH]n1	-6.1	18.4µM*	u	-7.0	0.0	-10.5%
Cc1ccc(/C=N/NC(=O)CNC(=O)COc2ccccc2)cc1	5.1	-6.7%	8.0%	10.4	-8.2	-1.3%
OC(c1ccc(F)cc1)C(CN1CCOCC1)c1ccccc1 (stereo not drawn)	0.9	u	-29.6%	-15.2	18.6	x
Cc1ccc(CN=C(N)Nc2nc(C)cc(C)n2)cc1	-2.0	3.26µM*	6.51µM*	-0.3	-52.1*	1.7%
CCOC(=O)c1[nH]c2ccc(OC)cc2c1NC(=O)CN1CCc2ccccc2C1	8.7	16.4µM*	25.9µM*	-16.0	u	15.8µM*
O=[N+]([O-])c1ccc(-c2ccn[nH]2)o1	2.9	-29.4%	u	6.4	0.0	x
O=C1C2C3c4ccccc4C(c4ccccc43)[C@@H]2c2nc3ccccc3n21 (stereo partly drawn)	-1.2	10.3µM*	11.6µM*	34.8	0.6	-2.8%
CC(SCc1ccccc1)C(=O)Nc1ccccc1 (stereo not drawn)	-11.5	9.9%	-10.7%	6.3	28.4	-1.2%
Cc1ccc(C)c(CN2C(=O)c3ccccc3S(=O)(=O)c3ccc(C(=O)Nc4cc(F)ccc4F)cc32)c1	2.4	x	x	x	x	-19.9%
COc1cc(/C=C/c2ccc3c(Br)cc(Br)c(O)c3n2)ccc1O	-27.3	5.17µM*	3.26µM*	-90.9*	25.0	-2.5%
COc1ccc(Oc2ncc3nc(-c4cccs4)c(=O)n(Cc4cccc(OC)c4)c3n2)cc1	x	-21.1%	-0.6%	x	x	x
COc1ccc(-c2cn3cc(C(F)(F)F)cc(Cl)c3n2)cc1	-4.0	18.4µM*	u	0.7	57.6	x
COc1cccc(-c2ncc3ccccc3c2COC(=O)N(C)C)c1	-15.9	18.4µM*	18.4µM*	-17.4	-5.1	-0.4%
COc1cc(CNc2ncnc3c2[nH]c2ccc(C)cc23)cc(OC)c1	0.6	20.6µM*	u	3.9	u	3.6%
SMILES	D3 ag	TDP1 cell noCPT	TDP1 cell CPT	D3 antag	IL-1B inflam inh	ClpP mod
Cc1ccccc1C(=O)N1CC(=O)Nc2ccc(F)cc2C1c1ccc(F)cc1 (stereo not drawn)	-10.9	u	0.5%	1.6	-22.7	31.6µM*
COC1=CC(C)C2CC3OC(=O)CC4C(C)=C(OC)C(=O)C([C@]2(C)C1=O)[C@]34C (stereo partly drawn)	x	-3.0%	18.5%	x	x	x
NCCSc1c(-c2ccccc2)[nH]c2ccccc12	-6.9	20.6µM*	u	-29.1	-21.4	3.8%
Cn1c(-[n+]2c(-c3ccccc3)cc(-c3ccccc3)cc2-c2ccccc2)nc2c([N+](=O)[O-])cccc21	-12.2	18.4µM*	9.2µM*	-60.1*	-62.1*	-3.9%
CCCc1nn2c(-c3ccccc3)nnc2o1	-4.8	u	-15.6%	10.3	-67.0*	1.5%
O=C(Cn1c(=O)oc2ccccc21)Nc1ccc(F)cc1	5.4	-5.0%	-13.5%	-9.2	-1.3	x
Cc1ccc(NC(=S)NCCSc2ccc(Cl)cc2)cc1	-5.6	u	-27.2%	-12.7	-91.3*	x
CCOC(=O)[C@]12CCC=C1N(Cc1ccccc1)C(=O)[C@H](CC(=O)NCc1cccc3ccccc13)C2	1.7	u	u	3.4	-15.5	-5.4%
Cc1nn(Cc2ccc(Br)cc2)c(C)c1NC(=O)c1nn(C)cc1Cl	-3.9	18.4µM*	u	-16.0	-18.0	-1.8%
O=C(c1ccncc1)N1N=C(c2ccc(Br)cc2)CC1c1ccccc1O (stereo not drawn)	-3.7	u	u	-18.5	-62.6*	x
O=[N+]([O-])c1ccc(CSc2nnc(-c3cccnc3)o2)cc1	-3.3	u	-8.0%	2.8	27.8	2.2%
O=C(NCc1cccc(Cl)c1)N1CCN(S(=O)(=O)c2ccccc2F)CC1	17.8	-18.0%	-18.2%	-3.6	-17.1	x
O=C(Nc1ccccc1Oc1cccnc1)C1CCCN(Cc2ccccc2O)C1 (stereo not drawn)	10.2	14.6µM*	u	13.9	-19.1	x

Compound activity from PubChem.
